Screens deposited in PubChem by University of Kansas High Throughput Screening Laboratory.
mHTT CaM bind = disrupts binding of mutant huntingtin to calmodulin; P42858; AlphaScreen His-mHTT/GST-CaM binding, luminescence; inhibition, % at 15 µM; actives 3.6% (n = 190,000)
Target sequence (P42858 whole entry, looked up, change not shown): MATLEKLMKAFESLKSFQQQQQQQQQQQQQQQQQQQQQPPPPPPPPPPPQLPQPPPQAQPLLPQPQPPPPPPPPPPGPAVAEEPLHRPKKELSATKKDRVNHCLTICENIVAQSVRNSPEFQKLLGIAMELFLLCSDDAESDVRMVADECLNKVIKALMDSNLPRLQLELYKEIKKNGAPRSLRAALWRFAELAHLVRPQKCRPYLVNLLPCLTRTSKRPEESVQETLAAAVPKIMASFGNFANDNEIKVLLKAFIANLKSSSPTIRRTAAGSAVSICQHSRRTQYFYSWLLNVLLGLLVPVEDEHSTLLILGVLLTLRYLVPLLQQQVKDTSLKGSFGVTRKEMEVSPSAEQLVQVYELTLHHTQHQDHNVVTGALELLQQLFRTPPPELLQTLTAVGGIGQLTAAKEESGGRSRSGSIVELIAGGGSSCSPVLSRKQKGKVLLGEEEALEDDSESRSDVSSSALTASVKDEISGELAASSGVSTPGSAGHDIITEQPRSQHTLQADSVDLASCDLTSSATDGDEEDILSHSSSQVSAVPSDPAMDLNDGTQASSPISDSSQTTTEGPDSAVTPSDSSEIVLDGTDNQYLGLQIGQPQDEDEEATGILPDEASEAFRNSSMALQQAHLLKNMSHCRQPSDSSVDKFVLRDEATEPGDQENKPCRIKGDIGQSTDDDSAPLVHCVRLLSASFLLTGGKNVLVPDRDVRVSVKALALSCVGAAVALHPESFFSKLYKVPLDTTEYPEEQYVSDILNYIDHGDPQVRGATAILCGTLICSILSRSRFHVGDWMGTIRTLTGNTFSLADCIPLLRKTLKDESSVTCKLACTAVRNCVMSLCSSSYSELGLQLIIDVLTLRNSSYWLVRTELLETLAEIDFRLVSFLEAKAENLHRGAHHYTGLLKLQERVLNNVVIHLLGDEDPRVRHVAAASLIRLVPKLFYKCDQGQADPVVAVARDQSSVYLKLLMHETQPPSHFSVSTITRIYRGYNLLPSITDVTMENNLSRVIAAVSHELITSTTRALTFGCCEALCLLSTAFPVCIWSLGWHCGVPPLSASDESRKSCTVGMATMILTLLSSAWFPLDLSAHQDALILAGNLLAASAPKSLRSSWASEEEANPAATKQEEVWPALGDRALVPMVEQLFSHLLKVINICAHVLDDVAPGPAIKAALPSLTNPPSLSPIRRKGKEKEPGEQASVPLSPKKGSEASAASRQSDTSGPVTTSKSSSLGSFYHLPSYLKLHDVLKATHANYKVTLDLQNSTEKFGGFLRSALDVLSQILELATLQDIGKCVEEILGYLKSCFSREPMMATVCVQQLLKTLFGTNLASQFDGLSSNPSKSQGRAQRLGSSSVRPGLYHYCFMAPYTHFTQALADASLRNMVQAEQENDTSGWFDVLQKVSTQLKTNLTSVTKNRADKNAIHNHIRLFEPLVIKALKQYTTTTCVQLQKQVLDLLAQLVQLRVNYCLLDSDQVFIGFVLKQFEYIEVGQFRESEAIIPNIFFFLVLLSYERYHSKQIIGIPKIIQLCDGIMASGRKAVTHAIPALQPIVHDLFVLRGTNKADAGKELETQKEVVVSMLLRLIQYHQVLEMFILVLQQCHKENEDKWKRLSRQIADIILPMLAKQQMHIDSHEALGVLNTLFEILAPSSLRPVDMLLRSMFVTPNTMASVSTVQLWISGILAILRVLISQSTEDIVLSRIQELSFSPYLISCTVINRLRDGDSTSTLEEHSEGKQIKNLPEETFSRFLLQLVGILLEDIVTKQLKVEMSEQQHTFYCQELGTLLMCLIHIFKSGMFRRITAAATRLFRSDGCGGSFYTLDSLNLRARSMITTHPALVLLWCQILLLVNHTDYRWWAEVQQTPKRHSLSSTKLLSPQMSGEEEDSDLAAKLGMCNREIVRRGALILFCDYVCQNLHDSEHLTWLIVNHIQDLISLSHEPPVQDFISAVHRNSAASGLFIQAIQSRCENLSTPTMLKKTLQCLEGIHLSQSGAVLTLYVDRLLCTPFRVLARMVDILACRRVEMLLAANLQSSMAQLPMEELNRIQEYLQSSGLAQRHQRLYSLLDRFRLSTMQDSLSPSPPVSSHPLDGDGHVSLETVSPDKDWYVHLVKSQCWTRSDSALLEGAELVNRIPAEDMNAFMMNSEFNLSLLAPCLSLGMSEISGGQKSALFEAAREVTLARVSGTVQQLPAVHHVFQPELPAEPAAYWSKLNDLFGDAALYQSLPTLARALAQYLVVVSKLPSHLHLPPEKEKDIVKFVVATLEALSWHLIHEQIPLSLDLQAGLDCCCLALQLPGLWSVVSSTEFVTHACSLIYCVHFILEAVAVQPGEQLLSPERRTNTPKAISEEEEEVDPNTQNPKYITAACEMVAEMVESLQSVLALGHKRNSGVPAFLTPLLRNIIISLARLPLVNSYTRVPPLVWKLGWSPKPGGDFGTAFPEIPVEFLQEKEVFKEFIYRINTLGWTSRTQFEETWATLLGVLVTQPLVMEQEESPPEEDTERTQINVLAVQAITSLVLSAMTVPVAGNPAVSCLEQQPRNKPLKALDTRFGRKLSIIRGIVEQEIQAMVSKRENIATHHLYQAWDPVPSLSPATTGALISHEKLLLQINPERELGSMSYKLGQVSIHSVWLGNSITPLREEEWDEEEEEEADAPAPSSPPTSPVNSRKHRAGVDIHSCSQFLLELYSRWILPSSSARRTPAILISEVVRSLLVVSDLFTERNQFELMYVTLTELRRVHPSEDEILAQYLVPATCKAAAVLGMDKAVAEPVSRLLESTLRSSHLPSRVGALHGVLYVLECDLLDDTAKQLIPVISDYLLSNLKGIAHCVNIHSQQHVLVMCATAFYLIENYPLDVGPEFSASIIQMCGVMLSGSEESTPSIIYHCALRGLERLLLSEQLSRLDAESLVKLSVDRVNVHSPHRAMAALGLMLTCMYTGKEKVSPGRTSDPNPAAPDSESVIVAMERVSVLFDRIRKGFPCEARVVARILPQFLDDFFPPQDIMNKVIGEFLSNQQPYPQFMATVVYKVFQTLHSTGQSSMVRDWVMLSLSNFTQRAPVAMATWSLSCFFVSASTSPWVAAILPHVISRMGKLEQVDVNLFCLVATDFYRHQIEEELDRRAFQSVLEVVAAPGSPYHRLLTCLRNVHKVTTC
Pf apPOL block = Pf-apPOL DNA polymerase inhibition | Recombinant Pf-apPOL, molecular beacon fluorescence, 1.5 h | inhibition, % at 10 µM | actives 0.25% (n = 210,000) | AID 1794808
Of the large screens only hits and unclear results are named; the others gave an inactive call. Most compounds without a hit are left out; they make up all but 3.6% or so of the library. No stated cut-off is given here; in the data, active means inhibition above about 50%; inactive means the rest.

O=S(=O)(c1ccc2[nH]c3c(c2c1)CCCC3)N1CCc2ccccc21	mHTT CaM bind 78
CN(Cc1ccccc1)C1CC(=O)N(c2ccc(Br)cc2)C1=O (stereo not drawn)	none
O=C(OC1OC2COC(=O)c3cc(O)c(O)c(O)c3-c3c(cc(O)c(O)c3O)C(=O)OC(C2O)C1O)c1cc(O)c(O)c(O)c1 (stereo not drawn)	Pf apPOL block 99.0 (no result: mHTT CaM bind)
CCOC(=O)c1c(S(=O)(=O)N2CC=C(c3ccccc3)CC2)n[nH]c1CC	none
CCc1cc(C(=O)N2CCN(c3cc(C)ccc3C)CC2)nc2ccnn12	mHTT CaM bind 54.1
NC(=S)NN=Cc1ccccc1	none (no result: mHTT CaM bind)
COc1ccc(C2CC(c3cccc(Br)c3)Nc3ncnn32)cc1 (stereo not drawn)	none
Cc1cccc(NC(=O)N2CC(C)Oc3ccc(Cl)cc32)c1 (stereo not drawn)	none
COc1ccc(C=C2Oc3cc(OC(=O)C(C)C)ccc3C2=O)cc1OC	mHTT CaM bind 62.4
COc1cccc(C(=O)N2CCCC(c3nc(-c4ccc(NC(C)=O)cc4)no3)C2)c1OC (stereo not drawn)	none
CN(C)CCCN(C(=O)Cc1ccccc1)c1nc2ccc(Br)cc2s1	mHTT CaM bind 100.2
CCc1c(C)[nH]n(-c2nn[nH]n2)c1=O	mHTT CaM bind 100 (no result: Pf apPOL block)
Oc1ccc(O)c2c1C1c3ccccc3C2c2ccccc21	none
CCOc1ccccc1NC(=O)C(=O)NCc1ccc(CC)cc1	none
CC(=O)Nc1cccc(N2CC(C(=O)NC3CCCCCC3)CC2=O)c1 (stereo not drawn)	none
CC(C)C(=O)NCCc1cn(C)c2ncccc12	none
N#C/C(=C\c1ccc(-c2ccc(Cl)cc2)o1)c1nn(CCO)c(N)c1C#N	mHTT CaM bind 54
COc1ccc(CNC(=O)c2cn3cc(Cl)ccc3n2)cc1	none
O=C(O)C1Nc2c(Cl)cc(Cl)c(Cl)c2C2C=CCC12 (stereo not drawn)	mHTT CaM bind 96 (no result: Pf apPOL block)
O=C(CN1CCc2ccccc2C1C(=O)N1CCCCC1)NCc1ccc(F)cc1Cl (stereo not drawn)	none
CCOc1ccccc1NC(=O)C1c2ccccc2C(=O)N2CCc3ccccc3C12 (stereo not drawn)	none
Cc1nc([N+](=O)[O-])c2n1CC(c1ccccc1)=NN2c1ccc([N+](=O)[O-])cc1	mHTT CaM bind 58.0
CCN(C(=O)c1ccccc1[N+](=O)[O-])c1ccccc1C	none
CCn1ccc(C(=O)N2CCn3c(nnc3-c3ccccc3)C2)n1	none
CCCC(=O)N(c1ccccc1)C1CC(C)Nc2ccccc21 (stereo not drawn)	mHTT CaM bind 54
O=C1Nc2ccccc2Oc2cc([N+](=O)[O-])cc(Oc3ccc(Cl)cc3)c21	mHTT CaM bind 51
CC(=O)N1CCN(c2nc3c(s2)CC(C(=O)Nc2cccc(C(C)(C)C)c2)CC3)CC1 (stereo not drawn)	mHTT CaM bind 54.3
Cc1cc(C)cc(NC(=O)N2CCC(n3c(-c4ccco4)nc4cccnc43)C2)c1 (stereo not drawn)	none
Oc1ccccc1-c1cc(-c2ccccc2)no1	none
O=C(COc1cccc2c1CCN(Cc1ccc(Cl)cc1)C2=O)NCc1ccco1	mHTT CaM bind 70
CC(=O)N1c2c(cc(Br)cc2S(=O)(=O)Nc2cccc(Cl)c2)CC1C (stereo not drawn)	none
Cc1c(Cc2ccccc2)sc(NC(=O)Nc2ccccc2)c1C(N)=O	none
O=C(CN1C(=O)/C(=C/c2cccc(Cl)c2)Sc2ccccc21)NCCN1CCCCCC1	mHTT CaM bind 54
COc1cc(C)c(C)cc1S(=O)(=O)NCCc1csc(-c2ccc(F)cc2)n1	mHTT CaM bind 53
CC1C(c2ccc(N(C)C)cc2)NC(c2ccc(N(C)C)cc2)C(C)C1(C)O (stereo not drawn)	none
Oc1ccc(NCc2cccs2)cc1	mHTT CaM bind 64
Cc1ccc(NC(=O)CN(C)S(=O)(=O)c2ccc3[nH]c4c(c3c2)CCCC4)c(Cl)c1	none
COc1ccc(CC(=O)Nc2c3c(nn2-c2ccc(OC)cc2)CSC3)cc1	none
Cc1nc(N2CCOCC2)c2c(C)c(C(=O)Nc3ccc(Br)cc3C)sc2n1	none
CCCOc1ccc(/C=C2/C(=O)ON=C2C)cc1Cl	mHTT CaM bind 58
CCCOc1ccc(C(=O)Nc2cccc(-c3nc4ccccc4o3)c2)cc1	none
CC(C)CN1CCn2cc(C(=O)NCc3cccc(C(F)(F)F)c3)nc2C1	none
N#Cc1ccc(CN2CCCC(c3n[nH]c(C4CC4)n3)C2)cc1 (stereo not drawn)	none
Cc1ccc(C(=O)Nc2c3c(nn2-c2ccccc2C)CSC3)cc1	none
Cc1ccc(F)c(NC(=O)c2cn3c(n2)CSCC3)c1	none
OCc1nc2ccccc2n1Cc1ccc(Br)cc1	none
Cc1nc2c(C(=O)NC3CCCCC3)cnn2c(C)c1Cc1cccc(Br)c1	none
Cn1nc(C(=O)NCc2ccccc2)c2c1CCN(C(=O)c1ccc(Br)o1)C2	none
O=C(CN1C(=O)C2C3c4ccccc4C(c4ccccc43)C2C1=O)Nc1cccc(Cl)c1 (stereo not drawn)	mHTT CaM bind 100
O=C1OC(c2cccs2)=N/C1=C/c1ccc(OC(F)F)cc1	none
Clc1nc(NCCN2CCOCC2)nc(NCc2ccccc2)n1	none
OC/C=C/C=C/c1ccc(F)cc1	mHTT CaM bind 72
O=C(Cc1nc(-c2ccccc2)n[nH]1)Nc1cccc(F)c1	none
Cc1ccc(C2=NC3(CCN(Cc4ccc(F)cc4)CC3)NC2=O)cc1	none
COc1cc2c(cc1OC)C(C1=NC(C)(C)Cc3ccccc31)=NC(C)(C)C2	none
